Growth data for 36 compounds are collected here from PubChem BioAssay (NCI).

“And” between values parts separate entries of the source, which are not always exact repeats. Equal values may be shown once. The panel holds about 83,000 compounds, 20% with a hit somewhere; the sample as a whole holds those more often.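 Growth was measured after 48 h exposure to one concentration of compound in 96-well plates. Values under 10 count as active.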 The source made the active and inactive calls.

The test system of the first experiment is NCI-H322M lung. Put plainly: NCI-60 one-dose screen, 48 h (100 = growth as untreated, 0 = no growth, -100 = all killed). As to conditions: 10 µM unless noted.
As to `COc1cc2c(c(OC)c1OC)-c1ccc(OC)c(=O)cc1[C@@H](NC(C)=O)CC2`, the growth is 47.7% (inactive) and 32.9% (inactive) and 36.1% (inactive).

Regarding `CN1CCN(c2ccc3nc(-c4c(N)c5c(F)cccc5[nH]c4=O)[nH]c3c2)CC1`, the growth was 52.4% (inactive) and 61.6% (inactive).

As for `NC(=S)NN=C1CCC(C2CCCCC2)CC1` (stereo not given), the growth is 95.9% (inactive) and 88.2% (inactive).

For `c1ccc2cc(C[n+]3ccn(Cc4ccc5ccccc5n4)c3)ccc2c1`, the growth is 34.8% (inactive) and 75% (inactive).

In the case of `CN(C)CCC(=O)c1ccc(Cl)cc1`, the growth was 110% (inactive) and 116% (inactive).

Consider `Fc1ccccc1Nc1n[nH]c(=S)s1`, for which the growth was 128% (inactive).

For `CCOc1ccc2cc(-c3nn(CC4CCN(C)CC4)c4ncnc(N)c34)ccc2c1`, the growth is 92.7% (inactive) and 87.4% (inactive).

With `CC[N+](CC)(CC(=O)Nc1c(C)cccc1C)Cc1ccccc1`, the growth is 110% (inactive) and 93.8% (inactive).

As for `CC1=CCC2CC1C2(C)C` (stereo not given), the growth was 92.4% (inactive) and 94.8% (inactive).

Regarding `CC1(C)[C@@H](OC(=O)CCC(=O)O)CC[C@]2(C)[C@H]3C(=O)C=C4[C@@H]5C[C@@](C)(C(=O)O)CC[C@]5(C)CC[C@@]4(C)[C@]3(C)CC[C@@H]12`, the growth is 107% (inactive) and -54.4% (active).

For `CCC(O)c1ccccc1` (stereo not given), the growth is 114% (inactive) and 105% (inactive).

For the compound `CN(Cc1ccccc1)Cc1ccccc1`, the growth is 81.3% (inactive).

For the compound `COc1ccc(-c2ncnc3c2ncn3C/C=C/CCl)cc1`, the growth was 100% (inactive) and 105% (inactive).

Consider `NS(=O)(=O)c1cc2c(cc1Cl)NC(C(Cl)Cl)NS2(=O)=O` (stereo not given), for which the growth was 98.8% (inactive) and 101% (inactive).

As to `O=Nc1ccc(O)cc1`, the growth is 104% (inactive) and 97.4% (inactive).

As to `COc1ccc2c(=O)cc(-c3ccccc3)[nH]c2c1`, the growth was 66.1% (inactive) and 56.9% (inactive).

Regarding `O=CC(O)C(O)C(O)CO` (stereo not given), the growth is 101% (inactive) and 96.6% (inactive).

In the case of `CN(C)c1ccc(/C=C(\C#N)c2ccccc2)cc1`, the growth is 64% (inactive) and 57.1% (inactive) and 47.6% (inactive).

In the case of `OCCN1CCN(CCO)CC1`, the growth was 106% (inactive) and 85.9% (inactive) and 115% (inactive).

With `CC1=C[C@H]2c3c(c(O)c(O)c4oc5cc(O)cc(O)c5c(=O)c34)[C@H](c3cc(O)c(O)c4oc5cc(O)cc(O)c5c(=O)c34)[C@H]2C(C)(C)C1`, the growth was 12.1% (inactive) and -11.1% (active).

Regarding `CCOc1ccc2c(S(=O)(=O)O)cccc2c1[N+](=O)[O-]`, the growth is 102% (inactive) and 104% (inactive).

As for `Nc1ccccc1Nc1ccccc1`, the growth is 86.5% (inactive) and 93% (inactive).

Take `Oc1ccccc1C=NCC1CCC(CN=Cc2ccccc2O)CC1` (stereo not given): the growth is 80.3% (inactive).

For `Clc1ccc(NC(Nc2ccc(Cl)cc2)C(Cl)(Cl)Cl)cc1`, the growth was 81.4% (inactive) and 104% (inactive).

A further experiment relates to HOP-62 NSCLC. The experiment is described as above. As to conditions: 10 µM unless noted.
As to `COc1ccc(/C(C#N)=C/c2ccccn2)cc1`, the growth is 112% (inactive) and 109% (inactive).

Consider `O=C1OC2(c3ccccc31)c1ccc(O)c(O)c1Oc1c2ccc(O)c1O`, for which the growth is 114% (inactive) and 101% (inactive).

Regarding `CC(=O)Nc1cccc2c1CCCC2`, the growth was 91.8% (inactive) and 84% (inactive).

Consider `CN(C)c1ccc2nc3ccc(N)cc3[n+](-c3ccccc3)c2c1`, for which the growth is 12.6% (inactive) and 42.7% (inactive).

Regarding `CCN(CC)CCOc1ccc(/C=N/Nc2nc3c([nH]2)c(=O)n(C)c(=O)n3C)cc1`, the growth is 103% (inactive) and 108% (inactive).

Regarding `O=C1CCN(Cc2ccccc2)C(=S)N1`, the growth was 101% (inactive) and 103% (inactive).

`CC(C)Cc1ccc(C(C)C(=O)NCc2ccc(Cn3c(=O)sn(CCCI)c3=O)cc2)cc1` (stereo not given): the growth was -56.2% (active).

Regarding `CCc1c(CC(=O)O)c2cc(C)ccc2n1Cc1ccc(Cl)cc1`, the growth is 94.7% (inactive) and 70.2% (inactive).

Turning to `CNC(=O)c1ccc(C)c(-n2c(C)cc(OCc3ccc(F)cc3F)c(Br)c2=O)c1`, the growth is 69.8% (inactive) and 89% (inactive).

Consider `O=[N+]([O-])c1ccc(-n2[nH]nnc2=S)cc1`, for which the growth is 102% (inactive).

Regarding `COC(=O)/C=C/c1cc(O)c2c(c1)C(C(=O)OC)C(c1ccc(O)c(O)c1)O2` (stereo not given), the growth was 45.8% (inactive) and 37.5% (inactive).

Take `COC(=O)c1nc(N)nc(C(=O)OC)c1C(=O)c1ccc(OC)cc1`: the growth was 115% (inactive) and 62.3% (inactive).

In the case of `COc1cc2c(c(OC)c1OC)-c1ccc(OC)c(=O)cc1[C@@H](NC(C)=O)CC2`, the growth is 31.2% (inactive) and 24.6% (inactive) and 20% (inactive).

For `CN1CCN(c2ccc3nc(-c4c(N)c5c(F)cccc5[nH]c4=O)[nH]c3c2)CC1`, the growth is 23.4% (inactive) and 24.6% (inactive).

In the case of `NC(=S)NN=C1CCC(C2CCCCC2)CC1` (stereo not given), the growth is 113% (inactive) and 111% (inactive).

`c1ccc2cc(C[n+]3ccn(Cc4ccc5ccccc5n4)c3)ccc2c1`: the growth is 1.85% (active) and 44.3% (inactive).

As for `CN(C)CCC(=O)c1ccc(Cl)cc1`, the growth is 112% (inactive) and 115% (inactive).

Take `Fc1ccccc1Nc1n[nH]c(=S)s1`: the growth is 108% (inactive).

In the case of `CCOc1ccc2cc(-c3nn(CC4CCN(C)CC4)c4ncnc(N)c34)ccc2c1`, the growth is 83.8% (inactive) and 77.2% (inactive).

`CC[N+](CC)(CC(=O)Nc1c(C)cccc1C)Cc1ccccc1`: the growth was 85.2% (inactive) and 93.2% (inactive).

With `CC1=CCC2CC1C2(C)C` (stereo not given), the growth was 82.8% (inactive) and 68.9% (inactive).

For the compound `CC1(C)[C@@H](OC(=O)CCC(=O)O)CC[C@]2(C)[C@H]3C(=O)C=C4[C@@H]5C[C@@](C)(C(=O)O)CC[C@]5(C)CC[C@@]4(C)[C@]3(C)CC[C@@H]12`, the growth is 103% (inactive) and -54.9% (active).

For the compound `CCC(O)c1ccccc1` (stereo not given), the growth is 87.2% (inactive) and 109% (inactive).

Turning to `CN(Cc1ccccc1)Cc1ccccc1`, the growth was 93% (inactive).

Turning to `COc1ccc(-c2ncnc3c2ncn3C/C=C/CCl)cc1`, the growth is 98.7% (inactive) and 95.9% (inactive).

In the case of `NS(=O)(=O)c1cc2c(cc1Cl)NC(C(Cl)Cl)NS2(=O)=O` (stereo not given), the growth is 104% (inactive) and 122% (inactive).

`O=Nc1ccc(O)cc1`: the growth is 101% (inactive) and 97.3% (inactive).

In the case of `COc1ccc2c(=O)cc(-c3ccccc3)[nH]c2c1`, the growth was 30.1% (inactive) and 21.2% (inactive).

Consider `O=CC(O)C(O)C(O)CO` (stereo not given), for which the growth was 114% (inactive) and 97.6% (inactive).

Turning to `CN(C)c1ccc(/C=C(\C#N)c2ccccc2)cc1`, the growth was 48.3% (inactive) and 31.4% (inactive) and 36.6% (inactive).

Turning to `OCCN1CCN(CCO)CC1`, the growth is 100% (inactive) and 79.5% (inactive) and 106% (inactive).

In the case of `CC1=C[C@H]2c3c(c(O)c(O)c4oc5cc(O)cc(O)c5c(=O)c34)[C@H](c3cc(O)c(O)c4oc5cc(O)cc(O)c5c(=O)c34)[C@H]2C(C)(C)C1`, the growth was -16.2% (active).

As for `CCOc1ccc2c(S(=O)(=O)O)cccc2c1[N+](=O)[O-]`, the growth is 102% (inactive) and 105% (inactive).

Turning to `Nc1ccccc1Nc1ccccc1`, the growth was 103% (inactive) and 91.6% (inactive).

For `Oc1ccccc1C=NCC1CCC(CN=Cc2ccccc2O)CC1` (stereo not given), the growth was 94.5% (inactive).

As to `Clc1ccc(NC(Nc2ccc(Cl)cc2)C(Cl)(Cl)Cl)cc1`, the growth was 61.3% (inactive) and 86.3% (inactive).
